Data taken from ChEMBL document CHEMBL3988442, “University of Dundee, Small-Polar-MMV Screening Library” (2021).
Hit rate of the full screen: of about 48,000 compounds, about 13,000 (27%) showed an effect of 50% or more. The list shows a part of the results.

system: Wolbachia pipientis; experiment: Anti-Wolbachia Cell-Based Screen; assay type: functional; parameters: scale not given: in the data most compounds retested in dose-response had high values; conditions: 5 µM

| Structure (SMILES) | Percent Effect [%] |
| --- | --- |
| CNC(=O)C(C)(C)N1CCC[C@H]1C(=O)NCC(C)C.Cl | 3.09 |
| COc1ncccc1CN1CCC2(CC1)CC(OCC1CC1)CO2.O=C(O)C(F)(F)F (configuration not stated) | 103.5 |
| CN(C)c1cnn(Cc2nc3ccccc3n2C)c(=O)c1 | 116.1 |
| CC(OCc1ccccc1)C(=O)NCc1ccc(N(C)C)cc1 (configuration not stated) | 130.9 |
| CC(=O)NCc1ccc(S(=O)(=O)NC(=O)c2ccc3c(c2)COC3)s1 | -2.938 |
| O=C(O)C1CCN(c2nc3c(-c4ccccc4F)csc3c(=O)[nH]2)CC1 | -3.996 |
| O=C(O)C(F)(F)F.O=C(O)C(F)(F)F.c1cn2c(n1)CN(C1CCOCC1)CC(CN1CCCC1)C2 (configuration not stated) | -10.3 |
| CCc1ccsc1C(=O)N(C)CCc1ccncc1 | 33.97 |
| CN(C)C(=O)COC[C@H]1CC[C@@H]2[C@@H](CCN2Cc2ccco2)O1.O=C(O)C(F)(F)F | 91.23 |
| Cc1nccn1-c1ccc(=O)n(CCNC(=O)c2ccccn2)n1 | 116.7 |
| CC(=O)NC1CC(C)(C)Cc2c1cnn2-c1cccc(F)c1 (configuration not stated) | 27.72 |
| CN1CC2(COCCN(C(=O)c3ccco3)C2)OCC1=O (configuration not stated) | -13.58 |
| Cn1cccc1C(=O)N1CCCC1c1ccc(CN2CCOCC2)cn1 (configuration not stated) | 73.28 |
| Cc1ccc(-c2nc(CC(=O)NCC3CCCOC3)cs2)o1 (configuration not stated) | 16.72 |
| Cc1ccccc1NS(=O)(=O)c1cc2c(c(C(=O)O)c1)OCCO2 | -5.791 |
| Cc1cc(NC(=O)N2CCOCC2)nn1-c1ccccc1Cl | -5.01 |
| COc1cc(S(=O)(=O)N2C[C@@H](C)[C@@](C)(O)C2)c(C)cc1C | -12.13 |
| Cn1cc(C(=O)CC2CCCN2C(=O)c2ccc3[nH]ncc3c2)cn1 (configuration not stated) | -6.365 |
| Cc1cnn(CC2CCCN2C(=O)c2cc(C)nc3[nH]nc(C)c23)c1 (configuration not stated) | 150.6 |
| COc1ccc(OCc2cc(C(=O)N3CCN[C@H](C)C3)n[nH]2)c(Cl)c1 | -13.06 |
| Cc1cc(C)n(CC2CCCN2C(=O)Cc2cn3ccsc3n2)n1 (configuration not stated) | 5.291 |
| CN(CC1(O)CCCCC1)C1CCCN(Cc2noc(C3CC3)n2)C1 (configuration not stated) | 0.01553 |
| CCN(CC1CCOC1)C(=O)CSCC(=O)Nc1ccc(C)cc1 (configuration not stated) | 4.187 |
| CCCn1ncc(CN(CCN(C)C)Cc2ccsc2)c1C | 0.1145 |

| Structure (SMILES) | Percent Effect [%] |
| --- | --- |
| COCc1nc(C(=O)NS(=O)(=O)c2ccc(C)cc2C)cs1 | -13.89 |
| O=C(O)[C@]12CN(CC3CCC3)C[C@H]1CN(c1cnccn1)C2 | 5.69 |
| Cc1nc(CN(C)c2nccc(C(F)(F)F)n2)cs1 | -8.606 |
| CCCn1nc(C2CCNCC2)n(Cc2ccccc2)c1=O | -22.36 |
| CC(C)n1ccnc1C1CCCN(c2cncc(N(C)C)n2)C1 (configuration not stated) | 9.354 |
| CCOc1no[n+]([O-])c1-c1ccccc1 | 142.4 |
| CC(Cn1cccn1)NC(=O)Nc1cccnc1 (configuration not stated) | -4.722 |
| O=C(CS(=O)(=O)CC1CCCCC1)NC1CCCCNC1=O (configuration not stated) | -2.84 |
| CCN(Cc1cccc(-c2ccncc2)c1)S(N)(=O)=O | -1.235 |
| CCN(C)S(=O)(=O)NCC(O)c1cc2ccccc2s1 (configuration not stated) | -28.91 |
| COc1ccc(NC(=O)c2ccco2)c(N2CCN(C(C)=O)CC2)n1 | -1.999 |
| NC(=O)C(NC(=O)c1ccc(NC2CC2)nc1)c1ccccc1 (configuration not stated) | 15.13 |
| Cc1cccc(CN2CCC3(CCCN(C(=O)N4CCCC4)C3)C2=O)n1.O=C(O)C(F)(F)F (configuration not stated) | -13.65 |
| O=C(NCCOc1ccc2c(c1)CCC2)N1CCS(=O)(=O)CC1 | 35.32 |
| COCCn1ccc2c(cnc3nc(SC)nn32)c1=O | 167 |
| CCCS(=O)(=O)N1CCC(n2nc(-c3cc(C)oc3C)ccc2=O)CC1 | 123.5 |
| COc1cc(CNCc2c(C)nn(C)c2N(C)C)ccn1 | -5.351 |
| CC(C)C(=O)NCC(=O)N(C)C1CCCN(CCc2ccccc2)C1 (configuration not stated) | -4.152 |
| Cc1nc(CN2CCC3(CCN(Cc4cnn(C)c4)C3)C2=O)cs1 (configuration not stated) | 104.5 |
| Cc1cc(C)n(CC2CCCCN2CC(=O)Nc2nncs2)n1 (configuration not stated) | -4.796 |
| CCc1ccc(S(=O)(=O)Nc2c(C)cccc2C(=O)O)s1 | -3.804 |
| CN(C)c1cc(C(=O)N2CCCCC2CNS(C)(=O)=O)ccn1 (configuration not stated) | 130 |
| CC(C)c1nc(CN(C)C2CCN(CC(F)(F)F)C2)no1 (configuration not stated) | 0.6339 |
| Cn1nccc1C(=O)N1CCN(C(=O)C2CCC2)[C@@H]2CS(=O)(=O)C[C@@H]21 | -1.449 |

| Structure (SMILES) | Percent Effect [%] |
| --- | --- |
| COCCN1CCN(Cc2ccc(OCc3nccn3C)cc2)CC1 | 100.2 |
| Cc1cc2ccncc2n1CC1(O)CCN(C(=O)c2ccccn2)CC1 | 79.68 |
| Cc1nc(CC2CCCN(Cc3nc(N)c4ccccc4n3)C2)no1 (configuration not stated) | -1.933 |
| CS(=O)(=O)NCc1cc(-c2cc(F)cc(F)c2)nc(N2CCOCC2)n1 | 112.2 |
| CN(C)C1Cc2ccccc2N(S(=O)(=O)c2ccccc2C#N)C1 (configuration not stated) | -15.96 |
| CC(=O)N1CC(=O)N(c2ccccc2)CC12CCN(Cc1ccsc1)C2 (configuration not stated) | -2.634 |
| Cc1nc2ccccc2c(=O)n1CCC(=O)N1CCNC(=O)C1 | -8.423 |
| c1coc(CN2CCn3c(CN4CCOCC4)nnc3C2)c1 | 0.1546 |
| Cc1nc(CN2CCCC(N(C)Cc3nc(C)c(C)o3)C2)no1 (configuration not stated) | -3.907 |
| O=C(NCC1CC1)[C@@H]1CCO[C@@H]2CCN(CCc3ccccc3)C[C@H]21.O=C(O)C(F)(F)F | 103.2 |
| CC(=O)N1CCCN(C(=O)CCc2c(C)noc2C)CC1 | -13.07 |
| N#Cc1ncn(CC(=O)Nc2cc(Cl)ccc2F)n1 | -2.838 |
| CC(C)C[C@H](N)COc1cccc(F)c1Oc1ccccc1 | 86.38 |
| O=C(O)C(F)(F)F.O=C(O)C(F)(F)F.O=C(c1ccncc1)N1CCN2C[C@H](Oc3cccc(F)c3)C[C@H]2C1 | 3.231 |
| CC(CS(C)(=O)=O)N(C(=O)CCc1ccc(Cl)s1)C1CC1 (configuration not stated) | -4.139 |
| CCOCc1nc2c(c(NC(CC)c3cccnc3)n1)CCNCC2 (configuration not stated) | 11.04 |
| O=C(CSC1=NS(=O)(=O)c2cc(F)ccc2N1)Nc1ccc(Cl)cc1 | 115.7 |
| CC(=O)c1cccc(NC(=O)C2CN(S(=O)(=O)C3CC3)C2)c1 | 8.617 |
| CCC1=N[C@@]2(CC[C@@H]3CN(CC(=O)N(C)C)C[C@@H]32)C(=O)N1CC1CC1.O=C(O)C(F)(F)F | -4.089 |
| Cc1cnc(C2CCCN(C(=O)c3c[nH]c(=O)[nH]c3=O)C2)s1 (configuration not stated) | 107.7 |
| CS(=O)(=O)c1ccc(CNC(=O)NCC2CCOC2)cc1 (configuration not stated) | -15.52 |
| Cc1nccc(N2CCC(=O)N(Cc3ccc(F)cc3)C(C(C)C)C2)n1 (configuration not stated) | -4.712 |
| CCOC(=O)N(C)C1CCN(Cc2csc(C)n2)CC1 | -9.858 |
| CN(Cc1cnccn1)C(=O)Nc1cc(F)cc(N2CCCC2)c1 | 16.17 |
